# What was measured:
# [1] = biological target: T1, Serine/threonine-protein kinase BRSK1 (Homo sapiens) (UniProt Q8TDC3); conditions: at 1 µM
# T1 sequence (whole entry): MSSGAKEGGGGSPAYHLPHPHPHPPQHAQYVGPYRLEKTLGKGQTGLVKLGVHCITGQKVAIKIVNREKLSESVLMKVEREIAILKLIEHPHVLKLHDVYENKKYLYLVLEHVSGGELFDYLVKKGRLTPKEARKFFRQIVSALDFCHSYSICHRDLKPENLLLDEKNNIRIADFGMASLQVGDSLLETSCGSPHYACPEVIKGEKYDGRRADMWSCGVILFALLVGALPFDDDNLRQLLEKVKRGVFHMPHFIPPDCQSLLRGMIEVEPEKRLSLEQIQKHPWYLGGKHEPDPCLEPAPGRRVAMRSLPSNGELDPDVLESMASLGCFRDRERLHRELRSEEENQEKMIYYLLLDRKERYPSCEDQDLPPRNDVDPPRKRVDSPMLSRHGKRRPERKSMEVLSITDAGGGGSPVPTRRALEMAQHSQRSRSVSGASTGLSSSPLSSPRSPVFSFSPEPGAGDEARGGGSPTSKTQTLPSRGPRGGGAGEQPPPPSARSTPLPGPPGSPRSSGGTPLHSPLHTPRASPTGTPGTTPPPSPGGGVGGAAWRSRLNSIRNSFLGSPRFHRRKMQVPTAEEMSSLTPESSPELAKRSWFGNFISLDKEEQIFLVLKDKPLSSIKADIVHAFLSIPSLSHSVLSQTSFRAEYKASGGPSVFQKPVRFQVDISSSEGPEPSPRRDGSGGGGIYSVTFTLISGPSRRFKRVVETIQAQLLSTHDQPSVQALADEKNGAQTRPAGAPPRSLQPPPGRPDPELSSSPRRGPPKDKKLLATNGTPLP
# [2] = biological target: T1, Serine/threonine-protein kinase BRSK1 (Homo sapiens); conditions: at 10 µM
# [3] = biological target: T2, Serine/threonine-protein kinase BRSK2 (Homo sapiens) (UniProt Q8IWQ3); conditions: at 1 µM
# T2 sequence (whole entry): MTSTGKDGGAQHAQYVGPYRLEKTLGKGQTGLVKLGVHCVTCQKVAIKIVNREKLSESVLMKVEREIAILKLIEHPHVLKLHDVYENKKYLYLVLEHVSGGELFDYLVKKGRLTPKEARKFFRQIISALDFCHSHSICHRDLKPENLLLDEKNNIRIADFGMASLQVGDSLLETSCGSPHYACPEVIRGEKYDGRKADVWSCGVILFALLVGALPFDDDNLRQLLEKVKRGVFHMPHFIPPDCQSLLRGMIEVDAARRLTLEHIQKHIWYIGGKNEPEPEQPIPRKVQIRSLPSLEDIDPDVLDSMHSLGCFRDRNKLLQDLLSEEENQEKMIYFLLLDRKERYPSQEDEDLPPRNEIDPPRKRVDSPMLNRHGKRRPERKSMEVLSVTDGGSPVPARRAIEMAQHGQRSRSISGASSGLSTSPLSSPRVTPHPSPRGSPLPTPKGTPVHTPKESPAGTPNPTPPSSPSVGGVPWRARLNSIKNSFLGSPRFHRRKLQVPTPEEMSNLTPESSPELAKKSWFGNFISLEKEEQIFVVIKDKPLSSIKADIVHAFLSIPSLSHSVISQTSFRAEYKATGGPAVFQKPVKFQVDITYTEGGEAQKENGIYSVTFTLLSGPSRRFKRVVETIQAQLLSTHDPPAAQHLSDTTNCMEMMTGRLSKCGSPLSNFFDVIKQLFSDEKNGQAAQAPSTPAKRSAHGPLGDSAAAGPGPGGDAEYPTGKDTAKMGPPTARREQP
# [4] = biological target: T2, Serine/threonine-protein kinase BRSK2 (Homo sapiens); conditions: at 10 µM
# [5] = biological target: T3, Cyclin-dependent kinase 1/cyclin B1 (Homo sapiens) (UniProt P06493+P14635); conditions: at 1 µM
# [6] = biological target: T3, Cyclin-dependent kinase 1/cyclin B1 (Homo sapiens); conditions: at 10 µM
# [7] = biological target: T4, Cyclin-dependent kinase 2/cyclin A (Homo sapiens) (UniProt P24941+P20248+P78396); conditions: at 1 µM
# [8] = biological target: T4, Cyclin-dependent kinase 2/cyclin A (Homo sapiens); conditions: at 10 µM
# [9] = biological target: T5, Cyclin-dependent kinase 2/cyclin E (Homo sapiens) (UniProt P24864+P24941+O96020); conditions: at 1 µM
# [10] = biological target: T5, Cyclin-dependent kinase 2/cyclin E (Homo sapiens); conditions: at 10 µM
# [11] = biological target: T6, CDK3/cyclin E (Homo sapiens) (UniProt P24864+O96020+Q00526); conditions: at 1 µM
# [12] = biological target: T6, CDK3/cyclin E (Homo sapiens); conditions: at 10 µM
# [13] = biological target: T7, Cyclin-dependent kinase 5/CDK5 activator 1 (Homo sapiens) (UniProt Q00535+Q15078); conditions: at 1 µM
# [14] = biological target: T7, Cyclin-dependent kinase 5/CDK5 activator 1 (Homo sapiens); conditions: at 10 µM
# [15] = biological target: T7, Cyclin-dependent kinase 5/CDK5 activator 1 (Homo sapiens); conditions: at 1 µM; remark: listed apart in the source
# [16] = biological target: T7, Cyclin-dependent kinase 5/CDK5 activator 1 (Homo sapiens); conditions: at 10 µM; remark: listed apart in the source
# [17] = biological target: T8, CDK6/cyclin D3 (Homo sapiens) (UniProt P30281+Q00534); conditions: at 1 µM
# [18] = biological target: T8, CDK6/cyclin D3 (Homo sapiens); conditions: at 10 µM
# [19] = biological target: T9, Cyclin-dependent kinase 7/ cyclin H (Homo sapiens) (UniProt P51946+P50613); conditions: at 1 µM
# [20] = biological target: T9, Cyclin-dependent kinase 7/ cyclin H (Homo sapiens); conditions: at 10 µM
# T3 sequence (P06493 whole entry, looked up): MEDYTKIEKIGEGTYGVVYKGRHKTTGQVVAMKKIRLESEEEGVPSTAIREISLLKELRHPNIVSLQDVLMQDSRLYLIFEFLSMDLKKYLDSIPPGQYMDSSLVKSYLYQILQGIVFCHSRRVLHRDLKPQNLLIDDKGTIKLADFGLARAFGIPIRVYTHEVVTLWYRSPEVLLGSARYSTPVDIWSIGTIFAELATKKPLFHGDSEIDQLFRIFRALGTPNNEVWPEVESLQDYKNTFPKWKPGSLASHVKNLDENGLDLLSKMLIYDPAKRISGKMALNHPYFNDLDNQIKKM
# T3 sequence (P14635 whole entry, looked up): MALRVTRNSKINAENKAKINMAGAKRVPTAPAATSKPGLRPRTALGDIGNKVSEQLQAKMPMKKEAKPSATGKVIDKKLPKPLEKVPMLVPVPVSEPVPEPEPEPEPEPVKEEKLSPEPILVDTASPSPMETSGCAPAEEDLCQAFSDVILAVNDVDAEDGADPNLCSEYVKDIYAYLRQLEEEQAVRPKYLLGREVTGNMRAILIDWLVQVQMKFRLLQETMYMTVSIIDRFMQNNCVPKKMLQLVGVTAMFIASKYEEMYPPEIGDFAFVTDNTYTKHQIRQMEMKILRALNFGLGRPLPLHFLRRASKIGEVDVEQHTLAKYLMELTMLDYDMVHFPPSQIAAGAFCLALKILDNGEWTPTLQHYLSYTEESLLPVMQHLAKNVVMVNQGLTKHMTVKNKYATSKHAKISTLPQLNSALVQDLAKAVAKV
# T7 sequence (Q00535 whole entry): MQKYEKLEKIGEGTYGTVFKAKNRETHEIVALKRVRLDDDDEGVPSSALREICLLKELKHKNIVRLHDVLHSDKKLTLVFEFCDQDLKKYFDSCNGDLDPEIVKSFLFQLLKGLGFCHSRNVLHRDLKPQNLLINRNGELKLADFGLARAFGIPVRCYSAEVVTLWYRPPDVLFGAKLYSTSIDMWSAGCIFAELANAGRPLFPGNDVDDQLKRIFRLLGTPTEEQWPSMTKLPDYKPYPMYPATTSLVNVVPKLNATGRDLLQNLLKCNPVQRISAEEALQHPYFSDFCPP
# T7 sequence (Q15078 99-307 partner limits assumed): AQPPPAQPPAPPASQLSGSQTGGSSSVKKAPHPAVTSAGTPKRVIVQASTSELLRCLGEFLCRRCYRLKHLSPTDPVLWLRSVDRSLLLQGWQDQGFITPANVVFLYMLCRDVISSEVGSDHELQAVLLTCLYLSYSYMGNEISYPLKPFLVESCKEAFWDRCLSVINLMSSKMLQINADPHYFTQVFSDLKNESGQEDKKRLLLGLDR
# T6 sequence (O96020 whole entry, looked up): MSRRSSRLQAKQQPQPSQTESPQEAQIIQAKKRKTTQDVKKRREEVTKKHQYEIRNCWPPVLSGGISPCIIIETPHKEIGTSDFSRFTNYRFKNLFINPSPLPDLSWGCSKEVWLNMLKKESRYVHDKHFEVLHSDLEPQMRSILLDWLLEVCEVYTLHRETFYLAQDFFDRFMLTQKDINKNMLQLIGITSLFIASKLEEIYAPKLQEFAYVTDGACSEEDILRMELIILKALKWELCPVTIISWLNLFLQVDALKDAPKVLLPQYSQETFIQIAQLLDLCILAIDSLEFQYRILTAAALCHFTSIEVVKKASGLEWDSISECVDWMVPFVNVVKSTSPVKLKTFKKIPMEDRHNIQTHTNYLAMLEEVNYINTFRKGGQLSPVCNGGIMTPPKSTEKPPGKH
# T6 sequence (P24864 whole entry, looked up): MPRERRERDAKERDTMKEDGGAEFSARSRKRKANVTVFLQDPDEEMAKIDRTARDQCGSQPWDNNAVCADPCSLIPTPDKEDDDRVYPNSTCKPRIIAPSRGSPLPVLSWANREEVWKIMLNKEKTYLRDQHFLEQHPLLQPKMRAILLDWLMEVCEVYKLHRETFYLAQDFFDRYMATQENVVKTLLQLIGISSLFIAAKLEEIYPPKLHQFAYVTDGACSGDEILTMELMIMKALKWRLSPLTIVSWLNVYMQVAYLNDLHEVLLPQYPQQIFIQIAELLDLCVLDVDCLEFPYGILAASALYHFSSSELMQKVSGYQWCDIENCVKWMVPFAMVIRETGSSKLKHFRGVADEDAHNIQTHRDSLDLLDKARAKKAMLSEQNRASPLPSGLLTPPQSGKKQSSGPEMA
# T6 sequence (Q00526 whole entry, looked up): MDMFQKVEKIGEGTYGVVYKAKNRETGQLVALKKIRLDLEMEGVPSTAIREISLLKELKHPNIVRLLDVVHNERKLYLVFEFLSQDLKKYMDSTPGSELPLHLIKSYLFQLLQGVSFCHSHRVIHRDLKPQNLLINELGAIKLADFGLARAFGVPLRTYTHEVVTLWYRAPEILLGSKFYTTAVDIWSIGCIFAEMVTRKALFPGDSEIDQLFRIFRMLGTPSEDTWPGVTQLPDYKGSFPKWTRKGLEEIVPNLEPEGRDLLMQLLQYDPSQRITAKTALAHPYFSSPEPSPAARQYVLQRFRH
structure (smiles),measurement,setting,value
O=C1NC(=O)c2c1c1c3ccccc3[nH]c1n1cncc21,residual activity,[1],32%
same,residual activity,[2],25%
same,residual activity,[3],23%
same,residual activity,[4],17%
same,residual activity,[5],83%
same,residual activity,[6],53%
same,residual activity,[7],64%
same,residual activity,[8],61%
same,residual activity,[9],58%
same,residual activity,[10],35%
same,residual activity,[11],48%
same,residual activity,[12],27%
same,residual activity,[13],49%
same,residual activity,[14],30%
same,residual activity,[15],52%
same,residual activity,[16],30%
same,residual activity,[17],62%
same,residual activity,[18],28%
same,residual activity,[19],87%
same,residual activity,[20],69%
NC(=O)c1ccc(-c2nc(-c3ccc4c(c3)OCCO4)c(-c3ccccn3)[nH]2)cc1,residual activity,[1],99%
same,residual activity,[2],77%
same,residual activity,[3],119%
same,residual activity,[4],97%
same,residual activity,[7],96%
same,residual activity,[8],85%
same,residual activity,[9],92%
same,residual activity,[10],87%
same,residual activity,[14],84%
same,residual activity,[15],96%
same,residual activity,[16],80%
same,residual activity,[19],92%
same,residual activity,[20],81%
CCCCc1c(-c2ccc(O)cc2)[nH]c2nccnc12,residual activity,[1],88%
same,residual activity,[2],88%
same,residual activity,[5],29%
same,residual activity,[6],18%
same,residual activity,[9],20%
same,residual activity,[10],16%
same,residual activity,[11],29%
same,residual activity,[12],6%
same,residual activity,[17],89%
same,residual activity,[18],33%
same,residual activity,[19],78%
same,residual activity,[20],51%
COc1ccc(COc2ccc(Cc3cnc(N)nc3N)cc2OC)cc1,residual activity,[3],99%
same,residual activity,[4],115%
same,residual activity,[6],109%
N#Cc1c(NC(=O)c2cccc3ccccc23)sc2c1CCCC2,residual activity,[4],90%
same,residual activity,[7],96%
same,residual activity,[8],90%
same,residual activity,[9],96%
same,residual activity,[10],94%
same,residual activity,[18],90%
COc1cc2nccc(Oc3ccc(NC(=O)Nc4cc(C)on4)c(Cl)c3)c2cc1OC,residual activity,[1],65%
same,residual activity,[2],46%
same,residual activity,[7],106%
same,residual activity,[8],99%
same,residual activity,[17],96%
same,residual activity,[18],99%
same,residual activity,[19],99%
same,residual activity,[20],107%
Cn1sc(=O)n(Cc2ccccc2)c1=O,residual activity,[1],86%
same,residual activity,[2],83%
same,residual activity,[7],79%
same,residual activity,[8],79%
same,residual activity,[9],96%
same,residual activity,[10],95%
same,residual activity,[11],83%
same,residual activity,[12],79%
same,residual activity,[13],81%
same,residual activity,[14],81%
same,residual activity,[15],97%
same,residual activity,[16],97%
same,residual activity,[17],89%
same,residual activity,[18],82%
same,residual activity,[19],99%
same,residual activity,[20],86%
CC(C)N(CCC(=O)c1ccc2ccccc2c1)Cc1ccccc1,residual activity,[1],87%
same,residual activity,[11],86%
same,residual activity,[12],77%
same,residual activity,[13],87%
same,residual activity,[15],79%
same,residual activity,[16],81%
same,residual activity,[17],87%
same,residual activity,[18],78%
same,residual activity,[19],83%
same,residual activity,[20],82%
CN([C@@H](Cc1ccc(OS(=O)(=O)c2cccc3cnccc23)cc1)C(=O)N1CCN(c2ccccc2)CC1)S(=O)(=O)c1cccc2cnccc12,residual activity,[2],74%
same,residual activity,[4],79%
same,residual activity,[8],98%
COc1cc2ncnc(Nc3cccc(Cl)c3)c2cc1OC,residual activity,[1],14%
same,residual activity,[2],17%
same,residual activity,[7],138%
same,residual activity,[9],109%
same,residual activity,[10],105%
same,residual activity,[11],105%
same,residual activity,[13],113%
same,residual activity,[14],107%
same,residual activity,[18],100%
NC(=O)c1cccc(-c2cc(Nc3ccc(OC(F)(F)F)cc3)ncn2)c1,residual activity,[7],139%
same,residual activity,[8],94%
same,residual activity,[13],93%
same,residual activity,[14],65%
same,residual activity,[20],91%
O=C1Cc2c([nH]c3ccc(Br)cc23)-c2ccccc2N1,residual activity,[1],64%
same,residual activity,[2],37%
same,residual activity,[5],52%
same,residual activity,[6],9%
same,residual activity,[9],36%
same,residual activity,[10],2%
same,residual activity,[11],54%
same,residual activity,[12],9%
same,residual activity,[15],47%
same,residual activity,[16],9%
same,residual activity,[17],78%
same,residual activity,[18],30%
same,residual activity,[19],91%
same,residual activity,[20],80%
O=C(Nc1ccc(Cl)cc1)c1ccccc1NCc1ccncc1,residual activity,[2],126%
same,residual activity,[7],126%
same,residual activity,[17],102%
same,residual activity,[18],102%
same,residual activity,[20],124%
Fc1ccc(-c2nc3n(c2-c2ccncc2)CCS3)cc1,residual activity,[1],99%
same,residual activity,[2],100%
same,residual activity,[5],100%
same,residual activity,[6],95%
same,residual activity,[7],83%
same,residual activity,[8],89%
same,residual activity,[10],94%
same,residual activity,[17],124%
CCOc1nc(NC(=O)Cc2cc(OC)ccc2OC)cc(N)c1C#N,residual activity,[11],82%
same,residual activity,[17],100%
O=C1NC(=O)C(c2cn(CCCn3ccnc3)c3ccccc23)=C1Nc1ccccc1,residual activity,[1],59%
same,residual activity,[2],75%
same,residual activity,[7],103%
same,residual activity,[8],21%
same,residual activity,[9],76%
same,residual activity,[10],24%
same,residual activity,[11],51%
same,residual activity,[12],13%
same,residual activity,[13],64%
same,residual activity,[14],20%
same,residual activity,[15],71%
same,residual activity,[16],24%
same,residual activity,[17],82%
same,residual activity,[18],68%
same,residual activity,[19],77%
same,residual activity,[20],64%
COc1ccc(CNC(=O)Nc2ncc([N+](=O)[O-])s2)cc1,residual activity,[7],78%
same,residual activity,[8],79%
same,residual activity,[11],68%
same,residual activity,[12],26%
same,residual activity,[20],69%
O=S(=O)(c1cccc2cnccc12)N1CCCNCC1,residual activity,[2],84%
same,residual activity,[4],80%

# — ChEMBL document CHEMBL2218924, “A broad activity screen in support of a chemogenomic map for kinase signalling research and drug discovery” (Biochem J, 2013)
